This is an account of results in PubChem BioAssay AID431 (Sanford-Burnham Center for Chemical Genomics, 2006).

Screen size: about 63,000 compounds; about 1,100 (1.7%) were called active. The sample holds actives, similar compounds and a random draw of the others, so the mix is not that of the screen. Measured potencies and affinities stand elsewhere. Unmarked numbers belong to inactive results.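 How the source made its calls: active means compounds whose percent cytotoxicity in the single-dose primary screen, scaled between solvent and toxic-drug controls, exceeds 50; inactive means the rest.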

This test can be described thus: cytotoxicity in KRAS-transformed pancreatic duct cells, primary screen, cell-based, fluorescence, HTS (AID 431).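 Further: 0% = DMSO solvent wells and 100% = doxorubicin-treated wells.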 To be noted: HPDE-C7K KRASV12 cells, Alamar Blue viability, 48 h; at 10 µM; hits give high values. A general note: Resazurin is reduced to fluorescent resorufin, in cell work by metabolically active cells.
For the compound `COc1ccc(C2CC(=O)c3c(C)nc(N4CCN(Cc5ccccc5)CC4)nc3C2)cc1OC` (stereo not drawn), the cytotoxicity was 39.3%.
With `CCOc1ccccc1NC(=O)CSc1nnnn1-c1ccc(C(=O)OC)cc1` the figure was 0.9%; with `Cc1cccc(-c2c3c(=O)n(C)c(=O)n(C)c3cn2C(C)C)c1`, -5.2%; with `CCCc1nc(N2CCCC2)c(C#N)c2c1CCCC2`, 87.9% (active).
The figure for `COc1cc(C2NC(=O)c3ccccc3O2)cc(OC)c1OC` (stereo not drawn) is -13.8%; for `Cc1cccc(Nc2ccccc2C(=O)O)c1C` it is 6%.
With `c1ccc(-c2ccc(-c3ccccn3)nn2)nc1`, the cytotoxicity was 7.3%.
With `CCOC(=O)c1sc(NC(=O)CSc2n[nH]c(-c3ccccc3)n2)c(C#N)c1C` the figure was -1.8%; with `CCOC(=O)C1CCN(Cc2ccccc2C(F)(F)F)CC1`, -13.3%; with `CCOc1ccc(-c2nc(N)ncc2-c2ccccc2)c(O)c1`, 8.3%.
With `COC(=O)c1ccsc1NC(=O)CN1C(=O)CCC1=O` the figure was -1.3%; with `CCOc1ccc(C2=Nn3c(nnc3-c3ccc(OC)cc3)SC2)cc1`, 40.7%.
With `O=C(c1cc(-c2cccs2)on1)N1CCN(c2ccc(F)cc2)CC1` the figure was 13.6%.
For the compound `CCCS(=O)(=O)N1CCCC(C(=O)NCc2ccc3c(c2)OCO3)C1` (stereo not drawn), the cytotoxicity is -6.2%.
`COc1ccc(CNc2oc(-c3ccccc3)nc2C#N)cc1`: the cytotoxicity is 3.8%.
With `N#CCCCSc1nnc(-c2ccc(Cl)cc2)n1-c1ccccc1` the figure was -16.4%; with `c1ccc(Sc2nc(N3CCCCC3)nc(N3CCCCC3)n2)nc1`, -16.3%.
The figure for `Oc1ccc(CNc2ccc(F)cc2)c2cccnc12` is 53.3% (active); for `c1ccc(-n2ncc3c(NCc4ccco4)ncnc32)cc1` it is 7.1%.
The figure for `Cc1cc(N2CCN(c3cccc(C(F)(F)F)c3)CC2)n2ncnc2n1` is -14.7%; for `COc1cccc(-c2nnc(NC(=O)c3ccccc3Br)o2)c1` it is 24.6%; for `O=S(=O)(O)c1nc2ccccc2n1CCOc1ccccc1` it is 5.6%.
As to `O=C(Oc1cccc(Br)c1)c1cccnc1`, the cytotoxicity was -13.7%.
The figure for `O=C(c1cccc(C(=O)N2CCN(c3ncccn3)CC2)c1)N1CCN(c2ncccn2)CC1` is -2.4%; for `COc1ccc(-c2[nH]ncc2-c2cnn(-c3ccccc3)c2)c(O)c1` it is 2.7%; for `Cn1c(=O)c2[nH]cnc2n(-c2ccccc2)c1=O` it is -4.3%.
The figure for `Cc1nnc(SCC(=O)N2CCN(S(=O)(=O)c3ccccc3)CC2)[nH]c1=O` is 1.8%.
With `Cc1noc(C)c1COC(=O)CCCOc1ccc(Cl)cc1Cl` the figure was 5.6%; with `CCOC(=O)c1[nH]c(C)c(C(=O)N2CCOCC2)c1C`, 4.4%; with `COc1cc(-c2nc3cnccc3n2C)cc(OC)c1OC`, -11.3%.
On to `Cc1c(C(C)O)nnn1-c1nonc1N` (stereo not drawn), for which the cytotoxicity was 7.8%.
The figure for `CCOC(=O)c1sc2nc(N3CCCC3)c3c(c2c1N)CC(C)(C)OC3` is -3%; for `O=C(CN1CCc2ccccc2C1)c1cccs1` it is -6.1%; for `Cc1ccc2c(c1)[nH]c1c(N3CCN(Cc4ccccc4)CC3)ncnc12` it is 107% (active).
With `CCc1nnc(NC(=O)c2c(O)c3cccc4c3n(c2=O)CC4)s1` the figure was 50% (active).
Regarding `COc1ccc(C(=O)O)cc1F`, the cytotoxicity was 2.5%.
The figure for `CN1CCN(S(=O)C23CC4CC(CC(C4)C2)C3)CC1` (stereo not drawn) is -18.9%; for `O=C(c1ccccc1)c1ccncc1` it is 56.1% (active); for `CCOc1ccc(C2=Nn3c(nnc3-c3ccccc3OC)SC2)cc1` it is 66.6% (active).
The figure for `Oc1ccc2oc3c(c2c1/C=N/n1cnnc1)CCCC3` is -21.1%; for `Cc1nnc(SCCn2c(N3CCCC(C)C3)nc3c2c(=O)n(C)c(=O)n3C)s1` (stereo not drawn) it is 6.4%.
With `C[C@]12CC[C@@H]3c4ccc(O[C@@H]5O[C@H](C(=O)O)[C@@H](O)[C@H](O)[C@H]5O)cc4CC[C@H]3[C@@H]1C[C@@H](O)[C@@H]2O` the figure was -13.5%; with `Cn1cnnc1SCc1ccc(C#N)cc1`, 2.3%; with `CCN(CC)S(=O)(=O)c1ccc(NC(=O)Cn2c(=O)oc3ccccc32)cc1`, 1.6%.
For `COc1cccc(CNC(=O)C2CCN(C(=O)N(C)C)CC2)c1`, the cytotoxicity was -6.1%.
As to `O=C1C(Cl)=C(NCC2CCCO2)C(=O)N1CCc1ccccc1` (stereo not drawn), the cytotoxicity was -4.3%.
Regarding `CCOC(=O)C1=C(CSc2nc(C)ccc2C#N)OC(N)=C(C#N)C1c1cccc(OC)c1OC` (stereo not drawn), the cytotoxicity was 57.6% (active).
The figure for `Cc1ccc2c(c1)[nH]c1c(=O)n(CCCN3CCOCC3)cnc12` is -20.9%; for `COc1ccc(/C(O)=C2\C(=O)C(=O)N(c3cc(C)on3)C2c2ccccc2OC)cc1` (stereo not drawn) it is 9.4%; for `Cc1ccc(C)c(C(=O)CSc2nnnn2-c2cccnc2)c1` it is 0.6%.
The figure for `CNC(=O)C1CC(=O)N(Cc2ccc3c(c2)OCO3)C(=Nc2ccc(F)cc2)S1` (stereo not drawn) is -2.3%.
In the case of `O=C(C1CCN(S(=O)(=O)c2cccc3cccnc23)CC1)N1CCCC1`, the cytotoxicity is 3.6%.
Consider `CCN(CC)CCN1C(=O)C(=O)/C(=C(/O)c2ccc(Cl)cc2)C1c1ccncc1` (stereo not drawn), for which the cytotoxicity is -16.4%.
The figure for `Cc1ccc(NS(=O)(=O)c2cc(C(=O)N3CCOCC3)ccc2C)cc1C` is -4.4%.
For `COc1cccc(Oc2cnc(N)nc2-c2ccc(OC)cc2O)c1`, the cytotoxicity is 45.2%.
With `CN(C)CCCN1c2ccccc2CCc2ccc(Cl)cc21` the figure was 47.6%.
Consider `Cc1cc(C)cc(NS(=O)(=O)c2ccc3[nH]cc(C(=O)NCc4ccco4)c(=O)c3c2)c1`, for which the cytotoxicity was 42.5%.
The figure for `Nc1c(S(=O)(=O)c2cccc(Cl)c2)c2nc3ccccc3nc2n1/N=C/c1ccc(O)c(O)c1` is 126% (active).
With `CCCn1c(NC(=O)c2ccc(C)cc2)nc2ccccc21` the figure was -46.1%; with `COc1ccc(C(=O)N2CCc3cc(OC)c(OC)cc3C2)cc1OC`, -3.5%; with `O=S(=O)(c1cccc(-c2csc(-c3cccnc3)n2)c1)N1CCCCC1`, -13.4%.
The figure for `O=C(c1cccc(COc2ccc(Cl)cc2Cl)c1)N1CCN(c2ccccn2)CC1` is 99% (active); for `Oc1ccccc1-c1cc(-c2cccc(F)c2)n[nH]1` it is 16.2%.
For the compound `Cc1cc(C)cc(NC(=O)c2nnn(Cc3cc(C)ccc3C)c2N)c1`, the cytotoxicity is 54.9% (active).
With `O=c1cc(-c2ccccc2)[nH]n1-c1nc2ccccc2s1` the figure was 79% (active); with `Cn1c(NC(=O)c2cccnc2)nc2ccccc21`, 0.4%; with `CC1CCCC(NC(=O)CSc2nnc(N)s2)C1C` (stereo not drawn), -4.3%.
With `CCOC(=O)Nc1ccc2c(c1)Sc1ccccc1N2C(=O)CCN1CCOCC1` the figure was 1.2%; with `CCOC(=O)Cn1c(=O)oc2cc(S(=O)(=O)Nc3cc(Cl)ccc3OC)ccc21`, 0.7%.
The figure for `O=C(NCc1ccccn1)C1CCN(S(=O)(=O)c2cccs2)CC1` is -6.5%.
As for `Cc1ccc(S(=O)(=O)Cn2nnnc2CN2CCCC3(CCCCC3)C2)cc1`, the cytotoxicity was 4.3%.
With `O=C(CSc1nc2ccccc2s1)Nc1ncccn1` the figure was -2%; with `Cn1cnc2c(N3CCCCC3)nccc21`, 3.7%; with `Cc1cccc(C)c1OCC(=O)Nc1cccc(NC(=O)c2ccco2)c1`, 2.8%.
With `COC(=O)c1cc(-c2c(C)oc3cc(OC(C)C)ccc3c2=O)c(C)o1` the figure was -13.5%; with `COc1ccc(Br)cc1C(=O)Nc1ccc(O)cc1`, -14.3%.
Take `CC1CCc2nc(NC(=O)CN3CCOCC3)sc2C1` (stereo not drawn): the cytotoxicity was -3.7%.
The figure for `CCCCC(=O)Nc1ccc2c(c1)nc1n2CCOC1` is -4.8%; for `Cc1cc(NC(=O)CSc2nc(-c3ccccc3)cs2)no1` it is -7.6%; for `CCOc1ccc2nc(NC(=O)CN3CCC(n4nnc5cc(F)ccc54)CC3)sc2c1` it is 66.6% (active).
With `c1ccc(N2CCN(c3nnc(Cc4cccnc4)c4ccccc34)CC2)nc1` the figure was 8.4%.
With `COc1cccc(C=Nc2cc(C)on2)c1O` the figure was 7.3%; with `COCCn1c(N)c(C(=O)NCC2CCCO2)c2nc3ccccc3nc21` (stereo not drawn), 15.6%.
Turning to `CCN(CC)CCCN1C(=O)C(=O)/C(=C(/O)c2ccc3c(c2)OCCO3)C1c1ccco1` (stereo not drawn), the cytotoxicity is 5.8%.
With `CCC(=O)N1c2ccccc2NC2=C(C(=O)CC(c3ccco3)C2)C1c1ccco1` (stereo not drawn) the figure was 7.6%.
The figure for `CCCCC(c1nnnn1CC1CCCO1)N1CCN(c2cc(Cl)ccc2C)CC1` (stereo not drawn) is 36.2%; for `COc1cccc(C2=CC(c3cccc(OC)c3OC)n3nnnc3N2)c1` (stereo not drawn) it is 58.1% (active).
As for `O=C1C(=O)N(CCOCCO)C(c2ccccn2)/C1=C(\O)c1ccccc1` (stereo not drawn), the cytotoxicity was -29.5%.
With `CCOc1ccccc1NC(=O)CN(c1ccc(OC)cc1)S(=O)(=O)c1c(C)noc1C` the figure was 52.8% (active).
With `COc1cccc(NC(=O)COC(=O)c2cccnc2)c1` the figure was -8.8%; with `CN1CCN(S(=O)(=O)c2ccc(NC(=O)c3cccc(S(=O)(=O)N4CCCC4)c3)cc2)CC1`, -54.2%; with `COc1cc(C)c(CNc2ccc(OC)c(OC)c2)cc1C`, 21.6%.
As to `FC(F)C(F)(F)C(F)(F)C(F)(F)c1cc(-c2ccccc2)n[nH]1`, the cytotoxicity is 82.9% (active).
On to `CCOC(=O)c1sc2nc(NC(=O)C3CC3)sc2c1C`, for which the cytotoxicity is 4.4%.
The figure for `COC(=O)c1cccc(NC(=O)CSc2nnc(COc3ccccc3)n2C)c1` is 8.3%; for `Cc1ccc(SC/C(O)=C(\C#N)c2nc3ccccc3s2)cc1` it is 79.7% (active); for `CN1CCN(c2ncnc3c2sc2nc(N4CCCC4)c4c(c23)CC(C)(C)OC4)CC1` it is -9.3%.
With `Cc1nn(C)c(C)c1S(=O)(=O)N1CCCC(C(=O)NC2CCCCC2)C1` (stereo not drawn) the figure was -4.9%.
